# Measured values published in PubChem BioAssay (Tox21).
# Several values for one entry are separate records, joined by “and”; a condition that tells them apart may be missing. Equal values may be shown once. Values without a mark were called inactive. Records with an inconclusive call do not appear. A call without a number means that no potency is given here. Activity calls are given as the source filed them. Unless noted, calls come from the whole dose curve; as a rule, active = well fitted curve in the direction sought with a large enough effect in the repeat runs; inconclusive = weak or mixed curves; inactive = no such curve, though single readings can be large; an effect the other way counts as inactive or inconclusive.
# What was measured:
# [1] = qHTS assay to identify small molecule agonists of H2AX (AID 1224845; active = well fitted activation curve with a large enough effect in the signal ratio in the repeat runs, not every such curve was filed as active; the % refers to the signal ratio; note: potency is the fitted concentration of half-maximal effect)
# Method in brief: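 Wild-type CHO-K1 cells, plated overnight, exposed 3hr at 37C to 15 concentrations (0.76% DMSO final). Lysed, then HTRF anti-pH2AX (S139) cryptate and anti-H2AX-d2 antibodies, 24 hr room temperature; 665/620 nm emission read.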
# [2] = qHTS assay to identify small molecule agonists of the hypoxia (HIF-1) signaling pathway (AID 1224846; active = well fitted activation curve with a large enough effect in the signal ratio in the repeat runs, not every such curve was filed as active; the % refers to the signal ratio)
# Method in brief: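 In ME-180 cells bearing an HRE-bla construct, 17 h treatment with DMSO-dissolved compounds at 37C was followed by CCF4-AM loading to quantify reporter induction.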
# [3] = qHTS assay to identify small molecule antagonists of the estrogen related receptor (ERR) signaling pathway from Tox21 library (AID 1224848); note: nearly all actives have a fitted effect of over 50% in size; note: potency is the fitted concentration of half-maximal effect
# Method in brief: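 Quantitative high-throughput format: ERR reporter cells (2,000/well) pre-incubated 6 h, treated 18 h at 37 C with compounds in DMSO alongside positive and negative controls, then read by ONE-Glo luminescence.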
# [4] = qHTS assay to identify small molecule agonists of the estrogen related receptor (ERR) signaling pathway from Tox21 library (AID 1224849; calls by dose curve; note: nearly all actives have a fitted effect of over 15% in size); conditions: ERR reporter cell line, ONE-Glo luciferase, 18 h; at 92.4 µM (top of the series) unless noted
# Method in brief: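 Reporter cells (ERR, NTP source) treated with Tox21 10K compounds 18 h, 37 C. Readout: ONE-Glo luminescence, 30 min RT.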
# [5] = qHTS RealTime-Glo MT Cell Viability Assay in HepG2 cells - 24 hour (AID 1224867); note: nearly all actives have a fitted effect of over 50% in size; note: potency is the fitted concentration of half-maximal effect
# Method in brief: (§1)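 Cells + NanoLuc/prosubstrate dispensed (600 cells/well) → 5 h at 37 C/5% CO2 → compounds in DMSO transferred → 40 h incubation at 37 C, luminescence read at 0, 8, 16, 24, 32, 40 h.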
# [6] = qHTS RealTime-Glo MT Cell Viability Assay in HEK293 cells - 32 hour (AID 1224868); note: nearly all actives have a fitted effect of over 50% in size; note: potency is the fitted concentration of half-maximal effect; for activity change, negative = cytotoxic: top concentration of the series differs between compounds
# Method in brief: (§2)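 Tox21 10K qHTS, HEK293, 600 cells/well, RealTime-Glo reagent co-dispensed with cells; 5 h preincubation, compound by pintool, 37 C, luminescence at 0–40 h.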
# [7] = qHTS RealTime-Glo MT Cell Viability Assay in HepG2 cells - 40 hour (AID 1224870); note: nearly all actives have a fitted effect of over 50% in size; note: potency is the fitted concentration of half-maximal effect
# Method in brief: (§3)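 HepG2 cells (600/well) mixed with RealTime-Glo MT reagent, settled 5 h at 37 C/5% CO2 before compound addition. Nonlytic NanoLuc luminescence from viable-cell prosubstrate reduction read repeatedly during 40 h treatment at 37 C.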
# [8] = A CellTox Green Cytotoxicity Assay to monitor cytotoxicity in HEK293 cells - 40 hour (AID 1224871); note: nearly all actives have a fitted effect of over 45% in size; note: potency is the fitted concentration of half-maximal effect
# Method in brief: (§4)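 Homogeneous no-lysis format: HEK293 cell suspension mixed with CellTox Green reagent, seeded, incubated 5 h at 37 C/5% CO2, then dosed by pintool with compound in DMSO.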
# [9] = qHTS RealTime-Glo MT Cell Viability Assay in HEK293 cells - 16 hour (AID 1224872); note: nearly all actives have a fitted effect of over 50% in size; note: potency is the fitted concentration of half-maximal effect; for activity change, negative = cytotoxicity: top concentration of the series differs between compounds
# Method in brief: as §2
# [10] = qHTS RealTime-Glo MT Cell Viability Assay in HepG2 cells - 8 hour (AID 1224873); note: nearly all actives have a fitted effect of over 55% in size
# Method in brief: as §3
# [11] = qHTS RealTime-Glo MT Cell Viability Assay in HEK293 cells - 40 hour (AID 1224874); conditions: RealTime-Glo luminescence; max response: hits give low values; note: nearly all actives have a fitted effect of over 50% in size; note: potency is the fitted concentration of half-maximal effect
# Method in brief: (§5)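 Measured as luminescence from the same continuously cultured HEK293 wells at successive time points (0, 8, 16, 24, 32, 40 h) after compound addition. Reagent present from seeding; dosing at 5 h; incubation 37 C.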
# [12] = A CellTox Green Cytotoxicity Assay to monitor cytotoxicity in HEK293 cells - 24 hour (AID 1224875); note: nearly all actives have a fitted effect of over 45% in size; note: potency is the fitted concentration of half-maximal effect
# Method in brief: as §4
# [13] = A CellTox Green Cytotoxicity Assay to monitor cytotoxicity in HepG2 cells - 16 hour (AID 1224876); note: nearly all actives have a fitted effect of over 45% in size; note: potency is the fitted concentration of half-maximal effect
# Method in brief: (§6)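 Fluorescent DNA-binding dye, 600 HepG2 cells/well, 5 h preincubation then compound in DMSO; same plates read at 0–40 h, 37 C.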
# [14] = qHTS RealTime-Glo MT Cell Viability Assay in HepG2 cells - 32 hour (AID 1224877); note: nearly all actives have a fitted effect of over 55% in size; note: potency is the fitted concentration of half-maximal effect
# Method in brief: as §1
# [15] = A CellTox Green Cytotoxicity Assay to monitor cytotoxicity in HepG2 cells - 24 hour (AID 1224878); note: nearly all actives have a fitted effect of over 45% in size; note: potency is the fitted concentration of half-maximal effect
# Method in brief: as §6
# [16] = A CellTox Green Cytotoxicity Assay to monitor cytotoxicity in HepG2 cells - 40 hour (AID 1224879); note: nearly all actives have a fitted effect of over 40% in size; note: potency is the fitted concentration of half-maximal effect
# Method in brief: as §6
# [17] = qHTS RealTime-Glo MT Cell Viability Assay in HEK293 cells - 0 hour (AID 1224880)
# Method in brief: as §5
# [18] = A CellTox Green Cytotoxicity Assay to monitor cytotoxicity in HEK293 cells - 0 hour (AID 1224869); note: nearly all actives have a fitted effect of over 50% in size; note: potency is the fitted concentration of half-maximal effect
# Method in brief: as §4
# [19] = qHTS assay to identify small molecule agonists of H2AX - cell viability counter screen (AID 1224847; calls by dose curve; note: nearly all actives have a fitted effect of over 30% in size; note: potency is the fitted concentration of half-maximal effect; for activity change, negative = cytotoxicity: top concentration of the series differs between compounds)
# Method in brief: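 For this counter screen, overnight-attached CHO-K1 cells received test compounds (15 concentrations, 0.76% DMSO final); 3 hr later at 37C, CellTiter-Glo reagent was added and luminescence recorded after 30 min at room temperature.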
structure (smiles),measurement,setting,value
C=C(C)C(=O)OCC,Potency,[1],inactive
same,Potency,[2],inactive
same,Potency,[3],inactive
same,"activity change, positive = activation",[4],5.74%
same,Potency,[5],inactive
same,Potency,[6],inactive
same,Potency,[7],inactive
same,Potency,[8],inactive
same,Potency,[9],inactive
same,Potency,[10],inactive
same,max response,[11],2.67%
same,Potency,[12],inactive
same,Potency,[13],inactive
same,Potency,[14],inactive
same,Potency,[15],inactive
same,Potency,[16],inactive
same,Potency,[17],inactive
O=CC1CC=CCC1 (stereo not drawn),Potency,[1],inactive
same,Potency,[2],inactive
same,Potency,[7],inactive
same,Potency,[8],inactive
same,Potency,[9],inactive
same,Potency,[10],inactive
same,max response,[11],10.8%
same,Potency,[12],inactive
same,Potency,[13],inactive
same,Potency,[14],inactive
same,Potency,[15],inactive
same,Potency,[16],inactive
same,Potency,[17],inactive
Cc1cccc(C)c1OCC(=O)N[C@@H](Cc1ccccc1)[C@@H](O)C[C@H](Cc1ccccc1)NC(=O)[C@H](C(C)C)N1CCCNC1=O,Potency,[2],inactive
same,Potency,[3],23.7 µM (active)
same,"activity change, positive = activation",[4],-59.8% [at 42.5 µM]
same,Potency,[5],inactive
same,Potency,[6],23.9 µM (active)
same,Potency,[18],inactive
same,Potency,[7],inactive
same,Potency,[9],23.9 µM (active)
same,Potency,[10],inactive
same,Potency,[11],23.9 µM (active)
same,Potency,[13],inactive
same,Potency,[15],inactive
same,Potency,[16],inactive
same,Potency,[17],inactive
CCCCCCCCCCCCN1CCCCCC1=O,Potency,[1],inactive
same,"activity change, positive = activation",[4],-23.3%
same,Potency,[5],inactive
same,Potency,[18],inactive
same,Potency,[7],inactive
same,Potency,[10],inactive
same,Potency,[12],inactive
same,Potency,[14],inactive
same,Potency,[17],inactive
O=S(c1cc(Cl)cc(Cl)c1O)c1cc(Cl)cc(Cl)c1O,Potency,[1],inactive
same,Potency,[3],inactive
same,"activity change, positive = activation",[4],-6.01% [at 42.5 µM]
same,Potency,[5],inactive
same,Potency,[6],inactive
same,Potency,[18],inactive
same,Potency,[7],inactive
same,Potency,[8],inactive
same,Potency,[9],inactive
same,Potency,[10],inactive
same,max response,[11],-7.88%
same,Potency,[12],inactive
same,Potency,[13],inactive
same,Potency,[14],inactive
same,Potency,[15],inactive
same,Potency,[16],inactive
same,Potency,[17],inactive
Brc1c2ccccc2c(Br)c2ccccc12,"activity, negative = inhibition",[3],4.96% [at 8.39 µM]
same,"activity change, positive = activation",[4],2.61% [at 8.39 µM]
same,"activity change, negative = cytotoxicity",[5],2.73% [at 6.97 µM]
same,"activity change, negative = cytotoxic",[6],4.29% [at 6.97 µM]
same,cytotoxicity,[18],0.676% [at 6.97 µM]
same,"activity change, negative = cytotoxic",[7],1.43% [at 6.97 µM]
same,cytotoxicity increase,[8],-0.912% [at 6.97 µM]
same,"activity change, negative = cytotoxicity",[9],0.583% [at 6.97 µM]
same,"viability change, negative = cytotoxic",[10],0.903% [at 6.97 µM]
same,max response,[11],1.72%
same,activity change,[12],"-0.621% [at 6.97 µM, hits give high values]"
same,cytotoxicity increase,[13],2.77% [at 6.97 µM]
same,"activity change, negative = cytotoxic",[14],0.723% [at 6.97 µM]
same,cytotoxicity,[15],2.45% [at 6.97 µM]
same,cytotoxicity increase,[16],-0.88% [at 6.97 µM]
same,"activity change, negative = cytotoxicity",[17],0.766% [at 6.97 µM]
O=C(CS)Nc1ccccc1,Potency,[2],inactive
same,Potency,[5],inactive
same,Potency,[18],inactive
same,Potency,[7],inactive
same,Potency,[8],inactive
same,Potency,[9],inactive
same,Potency,[10],inactive
same,max response,[11],-18%
same,Potency,[12],inactive
same,Potency,[13],inactive
same,Potency,[14],inactive
same,Potency,[15],inactive
same,Potency,[16],inactive
same,Potency,[17],inactive
COc1ccc(C(=O)Nc2nc3ccccc3c(NCc3ccccc3)c2C#N)cc1,Potency,[2],inactive
same,Potency,[19],inactive
same,Potency,[3],inactive
same,"activity change, positive = activation",[4],-5.4%
same,Potency,[6],inactive
same,Potency,[7],inactive
same,Potency,[8],inactive
same,Potency,[9],inactive
same,max response,[11],-18.2%
same,Potency,[12],inactive
same,Potency,[13],inactive
same,Potency,[15],inactive
same,Potency,[16],inactive
same,Potency,[17],inactive
CCCCNc1ccc(C(=O)OCCOCCOCCOCCOCCOCCOCCOCCOCCOC)cc1,Potency,[1],inactive
same,Potency,[19],inactive
same,"activity change, positive = activation",[4],-27.3% [at 42.5 µM]
same,Potency,[5],inactive
same,Potency,[18],inactive
same,Potency,[7],inactive
same,Potency,[8],inactive
same,Potency,[10],inactive
same,Potency,[12],inactive
same,Potency,[13],inactive
same,Potency,[14],inactive
same,Potency,[15],inactive
same,Potency,[16],inactive
same,Potency,[17],inactive
C[C@H]1C[C@H]2[C@@H]3CCC4=CC(=O)C=C[C@]4(C)[C@@]3(Cl)[C@@H](O)C[C@]2(C)[C@@]1(O)C(=O)CO,Potency,[1],inactive
same,Potency,[3],26.6 µM (active)
same,"activity change, positive = activation",[4],-28.8% [at 42.5 µM]
same,Potency,[5],inactive
same,Potency,[6],inactive
same,Potency,[18],inactive
same,Potency,[7],inactive
same,max response,[11],-22.6%
same,Potency,[12],inactive
same,Potency,[13],inactive
same,Potency,[14],inactive
same,Potency,[15],inactive
same,Potency,[16],inactive
same,Potency,[17],inactive
Clc1ccc2c(c1)CCc1cccnc1C2=C1CCNCC1,Potency,[19],inactive
same,Potency,[18],inactive
same,Potency,[7],23.9 µM (active)
same,Potency,[9],inactive
same,Potency,[10],inactive
same,Potency,[12],inactive
same,Potency,[14],26.8 µM (active)
same,Potency,[15],23.9 µM (active)
same,Potency,[16],23.9 µM (active)
C=CC(=O)OCCOc1ccccc1,Potency,[19],inactive
same,Potency,[3],inactive
same,"activity change, positive = activation",[4],46.4% (active)
same,Potency,[5],inactive
same,Potency,[6],inactive
same,Potency,[18],inactive
same,Potency,[7],inactive
same,Potency,[8],inactive
same,Potency,[9],inactive
same,max response,[11],2.45%
same,Potency,[12],inactive
same,Potency,[15],inactive
same,Potency,[16],inactive
same,Potency,[17],inactive
C=CC(=O)OCCOCCOC(=O)C=C,Potency,[1],56.9 µM (active)
same,Potency,[3],inactive
same,"activity change, positive = activation",[4],-74.8% (active)
same,Potency,[6],34.8 µM (active)
same,Potency,[18],inactive
same,Potency,[11],31 µM (active)
same,Potency,[13],inactive
same,Potency,[16],49.2 µM (active)
same,Potency,[17],inactive
C=CC(=O)OCCOCCOCCOCCOC(=O)C=C,Potency,[1],50.8 µM (active) and 50 µM (active)
same,Potency,[5],43.2 µM (active)
same,Potency,[6],34.8 µM (active) and 24.3 µM (active)
same,Potency,[18],inactive
same,Potency,[8],49.2 µM (active) and 48.5 µM (active)
same,Potency,[9],43.2 µM (active)
same,Potency,[11],31.1 µM (active) and 19.3 µM (active)
same,Potency,[12],inactive
same,Potency,[13],inactive
same,Potency,[14],48.5 µM (active)
same,Potency,[15],inactive
same,Potency,[16],24.7 µM (active) and 13.7 µM (active)
same,Potency,[17],inactive
O=C(Cl)c1cc(C(=O)Cl)cc(C(=O)Cl)c1,Potency,[1],inactive
same,Potency,[19],inactive
same,Potency,[18],inactive
same,Potency,[11],49 µM (active)
same,Potency,[17],inactive
CCN(CC)c1ccc2c(-c3ccccc3C(=O)O)c3ccc(=[N+](CC)CC)cc-3oc2c1,Potency,[19],40.1 µM (active)
same,Potency,[3],27.3 µM (active)
same,"activity change, positive = activation",[4],-49.3%
same,Potency,[6],21.9 µM (active)
same,Potency,[18],21.9 µM (active)
same,Potency,[9],34.7 µM (active)
same,Potency,[11],24.5 µM (active)
same,Potency,[12],24.5 µM (active)
same,Potency,[13],24.5 µM (active)
same,Potency,[16],24.5 µM (active)
same,Potency,[17],inactive
